Screens (PubChem)
D2 ag-1: human D2 receptor agonism in beta-arrestin assay; AID 624465; DiscoveRx PathHunter D2 beta-arrestin, luminescence, 90 min; 100% = 57 uM dopamine signal; activation, % (concentration not given with the values); P14416; actives 0.084% (n = 360,000); in the data active means activation above about 40%
Target sequence (P14416 whole entry, looked up): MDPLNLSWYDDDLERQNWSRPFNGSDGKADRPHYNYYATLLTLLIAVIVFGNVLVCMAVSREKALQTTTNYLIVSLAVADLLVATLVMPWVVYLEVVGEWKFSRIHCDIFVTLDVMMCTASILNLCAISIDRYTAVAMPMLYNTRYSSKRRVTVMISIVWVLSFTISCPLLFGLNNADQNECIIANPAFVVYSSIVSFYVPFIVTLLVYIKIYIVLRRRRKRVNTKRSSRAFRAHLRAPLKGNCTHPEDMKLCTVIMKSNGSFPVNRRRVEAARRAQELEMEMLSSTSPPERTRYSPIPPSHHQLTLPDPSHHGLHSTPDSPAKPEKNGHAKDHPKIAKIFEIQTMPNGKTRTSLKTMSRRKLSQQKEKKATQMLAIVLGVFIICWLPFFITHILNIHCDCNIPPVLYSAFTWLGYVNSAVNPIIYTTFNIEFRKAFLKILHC
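DiscoveRx PathHunter D2 beta-arrestin cells (2,100/well) attached overnight, then compound-stimulated 90 min at 37 C in HBSS/10 mM HEPES/0.1% Tween-20 buffer; beta-galactosidase complementation read by luminescence after 1 h at ambient temperature. Dopamine 57 uM final (EC100) as control.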
D2 PAM-1: positive allosteric modulators of human D2 dopamine receptor. P14416. actives 0.23% (n = 360,000). DiscoveRx D2 beta-arrestin cells, luminescence, 90 min; 100% = 57 uM dopamine signal. potentiation, % (test concentration not listed). AID 624464; in the data active means potentiation above about 50%
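PathHunter D2 cells, attached overnight at 37 deg C, received compound in DMSO plus dopamine at EC20 (50 nM final) for 90 min at 37 deg C. Beta-arrestin recruitment was read as luminescence after 1 h with detection reagent at ambient temperature.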
D2 ag-2: agonists of human D2 dopamine receptor | actives 0.53% (n = 340,000) | AID 485358 | activation, % at 2 µM | HEK293 T-REx D2 cells, calcium flux agonist mode;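 active means activation over 3 SD above normal in the single-dose calcium agonist read, cut at about 30% in these data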; further: 0% is about no effect
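Agonism is scored from calcium flux in a force-coupled, inducible HEK293 cell line expressing D2, read kinetically for 180 s after compound addition against dopamine controls.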
D2 antagonist: antagonists of human D2 dopamine receptor | P14416 | HEK293 TREx D2 cells, calcium flux, dopamine EC80 | inhibition, % at 10 µM | actives 2% (n = 340,000) | AID 485344; in the data active means inhibition above about 30%; inactive means below that, where a call was filed; further: 0% is about no effect
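Antagonism is scored as inhibition of an EC80 dopamine-evoked calcium signal in a force-coupled, tetracycline-inducible HEK293 T-REx D2 line, with compound present 180 s before agonist.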
D2 PAM-2: positively modulates the human D2 dopamine receptor allosterically | P14416 | HEK293 T-REx D2, calcium flux, EC20 dopamine potentiation | potentiation, % at 10 µM | actives 0.34% (n = 340,000);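 active means potentiation over 3 SD above the plate norm, cut at about 30% in these data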; further: 0% is about no effect
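Potentiation of an EC20 dopamine calcium response is measured in a force-coupled, tetracycline-inducible Hek293 Trex D2 line. Compound-only kinetic reads over 180 s flag agonists before dopamine addition.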
* = called active by the depositor. In the library only some 2.4% were active in any assay of this set; here they are far more common.

How did O=C(OCCCOC(=O)c1ccc([N+](=O)[O-])o1)c1ccc([N+](=O)[O-])o1 do in these assays?
D2 ag-1: 11.0; D2 PAM-1: 52.8*; D2 ag-2: 3.6; D2 antagonist: -1.1; D2 PAM-2: -0.4

How did Cc1ccccc1OCCN1CCCC1 do in these assays?
D2 ag-1: -5.0; D2 PAM-1: -3.9; D2 ag-2: 3.0; D2 antagonist: -16.0; D2 PAM-2: -20.8

What do the screens show for `CS(=O)(=O)c1ccc(NCC2CCCO2)c([N+](=O)[O-])c1` (configuration not stated)?
D2 ag-1: -5.0; D2 PAM-1: -9.2; D2 ag-2: 0.3; D2 antagonist: -1.3; D2 PAM-2: 125.3*

What do the screens show for `O=C(Cn1ccc2cc(S(=O)(=O)N3CCCCCC3)ccc21)NCc1cccc(Cl)c1`?
D2 ag-2: -1.4; D2 PAM-2: 19.8

How did CN1CCCCC1CCN1c2ccccc2Sc2ccc(S(C)=O)cc21 (configuration not stated) do in these assays?
D2 ag-1: -3.4; D2 PAM-1: -10.2; D2 ag-2: 0.7; D2 antagonist: 95.7*; D2 PAM-2: -27.8

What do the screens show for `COc1ccc(OC)c(N)c1`?
D2 ag-1: 1.8; D2 PAM-1: 60.9*; D2 ag-2: -1.0; D2 antagonist: -20.9; D2 PAM-2: -9.1

Results for Cc1cccc(/C=C2/Sc3ccc(C(=O)N4CCOCC4)cc3NC2=O)c1 ?
D2 ag-1: -4.4; D2 PAM-1: -3.0; D2 ag-2: 0.3; D2 antagonist: -29.4; D2 PAM-2: 1.9

How did CCCCc1nn2c(C)c(-c3ccc(OCC)cc3)nc2s1 do in these assays?
D2 ag-2: -0.7; D2 PAM-2: 13.0

Results for CCOc1ccc(C2C(=O)N(C3CCCCCC3)CC(=O)N2Cc2ccc(F)cc2)cc1OC (configuration not stated) ?
D2 PAM-2: 5.7

Results for Cc1cc(C)nc(N(C#N)Cc2ccccc2C)n1 ?
D2 ag-1: 0.0; D2 PAM-1: -5.3; D2 ag-2: -0.2; D2 antagonist: 49.8*; D2 PAM-2: -2.8

Results for C=C(C)c1cccc(C(C)(C)NC(=O)N2CCN(c3ccccn3)CC2)c1 ?
D2 ag-1: 1.3; D2 PAM-1: -2.6; D2 ag-2: 4.6; D2 antagonist: 31.2*; D2 PAM-2: -4.1

Results for Cc1ccc(C(=O)NN2C(=O)c3ccc(S(=O)(=O)c4ccc(C(=O)O)cc4)cc3C2=O)cc1 ?
D2 ag-1: -20.3; D2 PAM-1: -26.3; D2 ag-2: 0.7; D2 antagonist: 62.6*; D2 PAM-2: -14.1

Results for Cc1ccsc1CN(C(=O)c1ccc(OCC(C)C)cc1)C1CCS(=O)(=O)C1 (configuration not stated) ?
D2 PAM-2: 11.6

What do the screens show for `CN(C)c1ccc(C(=O)/C=C/c2cccnc2)cc1`?
D2 ag-1: -3.3; D2 PAM-1: -12.9

What do the screens show for `O=C(CSCc1ccc(Cl)cc1)NN=C1CCCC1`?
D2 ag-1: 2.1; D2 PAM-1: -12.8; D2 ag-2: 0.2; D2 antagonist: -7.7; D2 PAM-2: 14.6

What do the screens show for `COc1ccc(-n2nc([N+](=O)[O-])c(=NCCc3cccc(C)c3)n2O)cc1`?
D2 ag-1: 7.9; D2 PAM-1: 65.2*; D2 ag-2: -0.5; D2 antagonist: 6.2; D2 PAM-2: -5.2

Results for COc1ccc(Cl)cc1NC(=O)CSc1nnc2[nH]c(=O)cc(-c3ccccc3)n12 ?
D2 PAM-2: 21.0

Results for COc1ccccc1CN(Cc1ccco1)c1cnc(S(C)(=O)=O)nc1C(=O)Nc1cc(C)ccc1C ?
D2 ag-2: 2.8; D2 PAM-2: 12.8

What do the screens show for `O=C(Nc1ccccc1)C1=C(c2ccccc2)S(=O)(=O)CCS1(=O)=O`?
D2 ag-1: -4.6; D2 PAM-1: -19.2; D2 ag-2: 2.9; D2 antagonist: -2.7; D2 PAM-2: 58.4*

How did CCOc1ccccc1N1CCN(Cc2cc3c(cc2[N+](=O)[O-])OCO3)CC1 do in these assays?
D2 ag-1: -0.4; D2 PAM-1: -24.6; D2 ag-2: 0.7; D2 antagonist: 59.6*; D2 PAM-2: -15.0

What do the screens show for `CCCCCOc1ccc(C(=O)N(Cc2ccccc2)C2CCS(=O)(=O)C2)cc1` (configuration not stated)?
D2 ag-2: 1.5; D2 PAM-2: -3.6

What do the screens show for `O=C(C[n+]1ccccc1)N/N=C/c1ccccc1F`?
D2 ag-1: -9.1; D2 PAM-1: -7.4; D2 ag-2: 0.5; D2 antagonist: -5.6; D2 PAM-2: -2.5

How did CCN1CCc2c(sc(NC(=O)c3ccc(S(=O)(=O)N(CC)c4ccccc4)cc3)c2C(N)=O)C1 do in these assays?
D2 ag-1: 0.8; D2 PAM-1: -9.2; D2 ag-2: 52.3*; D2 antagonist: 8.5; D2 PAM-2: -5.7

How did Cc1ccnc2c1ccc1cccnc12 do in these assays?
D2 ag-1: 2.9; D2 PAM-1: -9.4; D2 ag-2: 0.5; D2 antagonist: -0.4; D2 PAM-2: -2.6

How did C/C=C\C=C/C(=O)Nc1cccc(C2=NOC3(C2)C[C@@H](C(N)=O)N(C(=O)C2(C)CC2)C3)c1 (some centres not stated) do in these assays?
D2 ag-1: -1.1; D2 PAM-1: -5.2; D2 ag-2: -0.1; D2 antagonist: -0.7; D2 PAM-2: 3.6

Results for COc1ccc(C(=O)O/N=C(\N)Cc2ccc(Cl)cc2)cc1OC ?
D2 ag-1: 13.1; D2 PAM-1: 164.5*; D2 ag-2: 0.1; D2 antagonist: 13.5; D2 PAM-2: -4.9

How did Cc1cccc(/C=N/NC(=O)c2cc3c(s2)-c2ccccc2CC3)c1 do in these assays?
D2 ag-1: 0.4; D2 PAM-1: -0.4; D2 ag-2: 0.9; D2 antagonist: 31.8*; D2 PAM-2: 14.2

What do the screens show for `Cc1c(CN2CCCC(C(=O)Nc3cccc(-n4cccn4)c3)C2)cnn1C` (configuration not stated)?
D2 ag-1: -3.2; D2 PAM-1: -19.4; D2 ag-2: -3.1; D2 antagonist: 46.6*; D2 PAM-2: -17.5

How did C/C(Cn1nnc([N+](=O)[O-])n1)=N\NC(=O)c1ccccc1O do in these assays?
D2 ag-1: inconclusive; D2 PAM-1: 5.4; D2 ag-2: 0.3; D2 antagonist: -0.7; D2 PAM-2: -4.2

What do the screens show for `COc1ccc(CCN(Cc2cc3cccc(C)c3[nH]c2=O)C(=O)NC2CCCCC2)cc1OC`?
D2 ag-1: 0.5; D2 PAM-1: -0.9; D2 ag-2: 0.2; D2 antagonist: 31.3*; D2 PAM-2: 18.6

What do the screens show for `CC(C)C(=O)N(c1cc2sc(=O)oc2c2ccccc12)S(=O)(=O)c1cccs1`?
D2 ag-1: inconclusive; D2 PAM-1: 75.3*; D2 ag-2: 1.0; D2 antagonist: -12.1; D2 PAM-2: -6.8

What do the screens show for `CCOC(=O)N1CCN(CCC(=O)Nc2ccc(OC)cc2)CC1`?
D2 ag-1: -2.7; D2 PAM-1: -6.7; D2 ag-2: 0.9; D2 antagonist: -17.9; D2 PAM-2: -0.6
